PubChem BioAssay
Calls of active or inactive are those of the source.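 How the source made its calls, unless noted: active means fluorescence slope higher than the sample average by over 3 SD (cut at about -0.22 in these data, passing the limit was not always enough); inactive means the rest.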

Test system: not listed separately
Experiment: endothelial E-selectin expression blockers – imaging, HUVEC, immunofluorescence, MLSMR starter and 10KST1 sets, primary screen (AID 487;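 active means visually confirmed hit in the image check and inhibition above 20%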;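 on inhibition: signal is fraction of cell area covered by stained E-selectin grains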;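 on nuclei count: 100% = median nuclei count of all wells on the same plate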)
Details: HUVEC TNFalpha-induced E-selectin immunofluorescence imaging, at 2 µM; inhibition: stronger effect = higher value; nuclei count: measured here: cell number, toxicity

SMILES | inhibition | nuclei count [%]
O=C(OCC(=O)c1cccs1)C1=COCCO1 | 5.3% (inactive) | 119
CCCc1cc(C(=O)Nc2ccccc2C(=O)OC)no1 | -50.4% (inactive) | 111
CCCCOc1ccc(-c2nnn(C(C)(C)C(=O)OC)n2)cc1 | 1.6% (inactive) | 102

Target: Voltage-gated potassium channel subunit beta-2 (Rattus norvegicus) (UniProt P62483)
Experiment: inhibitors of rat Kvbeta2 reductase activity – biochemical, NADPH fluorescence, primary screen (AID 622);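 further: slope of raw intensity against log time taken from 70 to 1610 s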
Details: recombinant KvBeta, 4-cyanobenzaldehyde reduction, at 10 µM, stronger effect = higher value

Voltage-gated potassium channel subunit beta-2 (Rattus norvegicus), sequence (P62483 whole entry, looked up): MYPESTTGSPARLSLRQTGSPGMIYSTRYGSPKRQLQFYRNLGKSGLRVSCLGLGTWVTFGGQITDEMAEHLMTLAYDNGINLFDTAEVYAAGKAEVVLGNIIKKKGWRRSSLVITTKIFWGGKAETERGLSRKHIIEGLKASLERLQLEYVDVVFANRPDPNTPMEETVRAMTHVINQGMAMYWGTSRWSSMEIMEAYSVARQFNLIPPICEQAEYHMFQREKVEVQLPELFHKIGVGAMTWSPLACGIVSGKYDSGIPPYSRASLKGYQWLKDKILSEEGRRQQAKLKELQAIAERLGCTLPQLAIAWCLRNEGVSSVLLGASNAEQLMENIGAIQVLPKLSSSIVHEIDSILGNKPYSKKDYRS

SMILES | fluorescence slope
CCOCC(=O)Nc1ccc(S(=O)(=O)N2CCOCC2)cc1 | -0.418 (inactive)
Cc1cc(NS(=O)(=O)c2ccc(NC(=O)COc3ccc(Cl)cc3)cc2)no1 | -0.292 (inactive)
COc1ccc(C2C(C(C)=O)=C(C)N=c3s/c(=C/c4ccc5c(c4)OCO5)c(=O)n32)cc1 (stereo unspecified) | -0.528 (inactive)
CCOc1ccc(OCC)c(NS(=O)(=O)c2ccc3c(c2)n(C)c(=O)c(=O)n3C)c1 | -0.432 (inactive)
COCCn1nnnc1C(c1ccc(OC)cc1)N1CCN(c2ccccc2F)CC1 (stereo unspecified) | -0.585 (inactive)
CCOC(=O)Nc1ccc2c(CN3C(=O)NC4(CCCC4)C3=O)cc(=O)oc2c1 | -0.229 (inactive)
CCc1ccc(C2CC(c3cccc(OC)c3)n3nc(N)nc3N2)cc1 (stereo unspecified) | -0.599 (inactive)
CCOC(=O)N1CCC(NC(=O)CCC(=O)N2CC(C)Oc3ccc(Cl)cc32)CC1 (stereo unspecified) | -0.369 (inactive)
COc1cccc(C2CC(c3ccc(C)cc3)Nc3nc(N)nn32)c1 (stereo unspecified) | -0.564 (inactive)
CC1=C/C(=C/N(C)c2ccccc2)C(=O)S1 | -0.61 (inactive)
CCCN(CCC)C(=O)C1CCN(c2cc(C)nc3c(-c4ccc(OC)c(OC)c4)c(C)nn23)CC1 | -0.492 (inactive)
CSc1nc2ccc(S(=O)(=O)N3CCOCC3)cc2s1 | -0.415 (inactive)
O=C(CSc1ncn[nH]1)c1ccco1 | -0.453 (inactive)
CCNc1ccc2c(Cl)cc(=O)oc2c1 | -0.255 (inactive)
Cn1c(N2CCC(C(N)=O)CC2)nc2c1c(=O)n(Cc1ccc(Br)cc1)c(=O)n2C | -0.571 (inactive)
COCCOC(=O)C1=C(C)OC(N)=C(C#N)C1c1ccc2c(c1)OCO2 (stereo unspecified) | -0.44 (inactive)
COc1ccc(S(=O)(=O)N(CCN2CCOCC2)Cc2cc(OC)ccc2OC)cc1 | -0.582 (inactive)
COC(=O)c1nc(N)sc1-c1ccccc1 | -0.352 (inactive)
CC(C)C(c1nnnn1C1CCCC1)N1CCN(C(=O)c2ccco2)CC1 (stereo unspecified) | -0.566 (inactive)
O=C(Nc1ccccc1-c1nc2ccccc2o1)c1ccc2c(c1)OCCO2 | -0.131 (inactive)

SMILES | fluorescence slope
N#Cc1nc(COc2ccccc2Cl)oc1N1CCCCCC1 | -0.431 (inactive)
Cn1c(C(=O)NCCCN2CCN(c3ccc(F)cc3)CC2)cc2c(=O)n(C)c3ccccc3c21 | -0.42 (inactive)
Cc1[nH]c(=O)[nH]c(=O)c1S(=O)(=O)N1CCCC(C(=O)NCc2ccco2)C1 (stereo unspecified) | -0.402 (inactive)
COc1ccc(C(=O)CSc2nc(C)cc(=O)[nH]2)cc1 | -0.506 (inactive)
Nc1nc(N2CCN(C/C=C/c3ccccc3)CC2)nc2ccccc12 | -0.607 (inactive)
COc1ccc(OC)c(C(=O)c2ccc(C(=O)O)cc2)c1 | -0.508 (inactive)
CCOC(=O)N1CCN(C(=O)c2ccc(CS(=O)(=O)c3ccc(OC)cc3)o2)CC1 | -0.39 (inactive)
CN1C(=O)C(O)(CC(=O)c2ccc3c(c2)OCO3)c2ccccc21 (stereo unspecified) | -0.457 (inactive)
O=C(COC(=O)c1cc(S(=O)(=O)N2CCOCC2)cs1)c1ccccc1 | -0.485 (inactive)
CN1CCN(S(=O)(=O)c2ccc(NC(=O)c3ccc(F)cc3)cc2)CC1 | -0.424 (inactive)
CCOCCCNC(=O)c1cc2sc(Cl)cc2n1CC | -0.531 (inactive)
O=C(Nc1ccc(O)cc1)C1CCCN1S(=O)(=O)c1ccc(F)cc1 (stereo unspecified) | -0.497 (inactive)
COc1ccc(CCNc2oc(-c3ccco3)nc2C#N)cc1 | -0.605 (inactive)
Cc1cc(OCC(O)CN2CCN(CCO)CC2)ccc1C(C)C (stereo unspecified) | -0.439 (inactive)
CCOC(=O)c1c(N)nn(C(=O)C(C)C)c1-c1ccccc1 | -0.529 (inactive)
CCOC(=O)c1cccc(NC(=O)C2CCN(S(=O)(=O)c3cccs3)CC2)c1 | -0.634 (inactive)
CCOC(=O)c1cccc(NC(=O)CSc2nc3cccnc3n2C)c1 | -0.526 (inactive)
O=C(OCC(=O)c1cccs1)C1=COCCO1 | -0.345 (inactive)
CCCc1cc(C(=O)Nc2ccccc2C(=O)OC)no1 | -0.629 (inactive)
CCCCOc1ccc(-c2nnn(C(C)(C)C(=O)OC)n2)cc1 | -0.502 (inactive)

Target: Voltage-gated potassium channel subunit beta-2 (Rattus norvegicus) (UniProt P62483)
Experiment: enhancers of rat Kvbeta2 NADPH turnover – biochemical, NADPH fluorescence, primary screen (AID 623;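 active means NADPH fluorescence slope more negative than the mean of all samples by about 3 SD, 99.7% confidence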;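 further: fluorescence intensity change per second fitted from 20 to 320 s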)
Details: Recombinant KvBeta, NADPH fluorescence decrease slope, 10 min; at 10 µM; stronger effect = lower value

SMILES | NADPH fluorescence slope
CCOCC(=O)Nc1ccc(S(=O)(=O)N2CCOCC2)cc1 | 5.9e-06 (inactive)
Cc1cc(NS(=O)(=O)c2ccc(NC(=O)COc3ccc(Cl)cc3)cc2)no1 | -6.7e-05 (inactive)
COc1ccc(C2C(C(C)=O)=C(C)N=c3s/c(=C/c4ccc5c(c4)OCO5)c(=O)n32)cc1 (stereo unspecified) | -5.5e-05 (inactive)
CCOc1ccc(OCC)c(NS(=O)(=O)c2ccc3c(c2)n(C)c(=O)c(=O)n3C)c1 | -4.6e-05 (inactive)
COCCn1nnnc1C(c1ccc(OC)cc1)N1CCN(c2ccccc2F)CC1 (stereo unspecified) | -9.6e-06 (inactive)
CCOC(=O)Nc1ccc2c(CN3C(=O)NC4(CCCC4)C3=O)cc(=O)oc2c1 | -2.4e-05 (inactive)
CCc1ccc(C2CC(c3cccc(OC)c3)n3nc(N)nc3N2)cc1 (stereo unspecified) | -4e-05 (inactive)
CCOC(=O)N1CCC(NC(=O)CCC(=O)N2CC(C)Oc3ccc(Cl)cc32)CC1 (stereo unspecified) | -5e-05 (inactive)
COc1cccc(C2CC(c3ccc(C)cc3)Nc3nc(N)nn32)c1 (stereo unspecified) | 4e-05 (inactive)
CC1=C/C(=C/N(C)c2ccccc2)C(=O)S1 | 1.5e-05 (inactive)
CCCN(CCC)C(=O)C1CCN(c2cc(C)nc3c(-c4ccc(OC)c(OC)c4)c(C)nn23)CC1 | -2.2e-05 (inactive)
CSc1nc2ccc(S(=O)(=O)N3CCOCC3)cc2s1 | -6.4e-05 (inactive)
O=C(CSc1ncn[nH]1)c1ccco1 | -9.5e-06 (inactive)
CCNc1ccc2c(Cl)cc(=O)oc2c1 | -3e-05 (inactive)
Cn1c(N2CCC(C(N)=O)CC2)nc2c1c(=O)n(Cc1ccc(Br)cc1)c(=O)n2C | -2.3e-05 (inactive)
COCCOC(=O)C1=C(C)OC(N)=C(C#N)C1c1ccc2c(c1)OCO2 (stereo unspecified) | -3.9e-05 (inactive)
COc1ccc(S(=O)(=O)N(CCN2CCOCC2)Cc2cc(OC)ccc2OC)cc1 | -1.5e-06 (inactive)
COC(=O)c1nc(N)sc1-c1ccccc1 | 2.3e-05 (inactive)
CC(C)C(c1nnnn1C1CCCC1)N1CCN(C(=O)c2ccco2)CC1 (stereo unspecified) | -1.1e-05 (inactive)
O=C(Nc1ccccc1-c1nc2ccccc2o1)c1ccc2c(c1)OCCO2 | 1.2e-05 (inactive)

SMILES | NADPH fluorescence slope
N#Cc1nc(COc2ccccc2Cl)oc1N1CCCCCC1 | -5e-05 (inactive)
Cn1c(C(=O)NCCCN2CCN(c3ccc(F)cc3)CC2)cc2c(=O)n(C)c3ccccc3c21 | -6.1e-05 (inactive)
Cc1[nH]c(=O)[nH]c(=O)c1S(=O)(=O)N1CCCC(C(=O)NCc2ccco2)C1 (stereo unspecified) | -2.3e-05 (inactive)
COc1ccc(C(=O)CSc2nc(C)cc(=O)[nH]2)cc1 | 2.1e-06 (inactive)
Nc1nc(N2CCN(C/C=C/c3ccccc3)CC2)nc2ccccc12 | -2.5e-05 (inactive)
COc1ccc(OC)c(C(=O)c2ccc(C(=O)O)cc2)c1 | -2.9e-05 (inactive)
CCOC(=O)N1CCN(C(=O)c2ccc(CS(=O)(=O)c3ccc(OC)cc3)o2)CC1 | 2.2e-05 (inactive)
CN1C(=O)C(O)(CC(=O)c2ccc3c(c2)OCO3)c2ccccc21 (stereo unspecified) | 6.3e-06 (inactive)
O=C(COC(=O)c1cc(S(=O)(=O)N2CCOCC2)cs1)c1ccccc1 | -5.8e-05 (inactive)
CN1CCN(S(=O)(=O)c2ccc(NC(=O)c3ccc(F)cc3)cc2)CC1 | -2.3e-05 (inactive)
CCOCCCNC(=O)c1cc2sc(Cl)cc2n1CC | -9.5e-05 (inactive)
O=C(Nc1ccc(O)cc1)C1CCCN1S(=O)(=O)c1ccc(F)cc1 (stereo unspecified) | -2.5e-05 (inactive)
COc1ccc(CCNc2oc(-c3ccco3)nc2C#N)cc1 | -3.5e-05 (inactive)
Cc1cc(OCC(O)CN2CCN(CCO)CC2)ccc1C(C)C (stereo unspecified) | -3.1e-05 (inactive)
CCOC(=O)c1c(N)nn(C(=O)C(C)C)c1-c1ccccc1 | -1.3e-05 (inactive)
CCOC(=O)c1cccc(NC(=O)C2CCN(S(=O)(=O)c3cccs3)CC2)c1 | -3.5e-05 (inactive)
CCOC(=O)c1cccc(NC(=O)CSc2nc3cccnc3n2C)c1 | 4.1e-06 (inactive)
O=C(OCC(=O)c1cccs1)C1=COCCO1 | -2.7e-05 (inactive)
CCCc1cc(C(=O)Nc2ccccc2C(=O)OC)no1 | -3.3e-06 (inactive)
CCCCOc1ccc(-c2nnn(C(C)(C)C(=O)OC)n2)cc1 | -0.00029 (active)
